65 molecules from PubChem BioAssay AID743286 (National Center for Advancing Translational Sciences (NCATS), 2014) can be followed below.

Screen size: about 1,100 compounds; about 340 (31%) were called active. About 40% were inconclusive and are not listed. Calls follow the shape of the dose curve; as a rule, active = well fitted inhibition curve with a large enough effect; inconclusive = small, poorly fitted or top-dose-only effect; inactive = flat fitted curve, though single readings scatter. These entries were drawn from the full list. Where a call stands in place of a potency, no number is given.
Potency is read from the fitted curve at half-maximal effect.

Sequence of Phosphatidylinositol 5-phosphate 4-kinase type-2 alpha (Homo sapiens) (P48426 whole entry, looked up): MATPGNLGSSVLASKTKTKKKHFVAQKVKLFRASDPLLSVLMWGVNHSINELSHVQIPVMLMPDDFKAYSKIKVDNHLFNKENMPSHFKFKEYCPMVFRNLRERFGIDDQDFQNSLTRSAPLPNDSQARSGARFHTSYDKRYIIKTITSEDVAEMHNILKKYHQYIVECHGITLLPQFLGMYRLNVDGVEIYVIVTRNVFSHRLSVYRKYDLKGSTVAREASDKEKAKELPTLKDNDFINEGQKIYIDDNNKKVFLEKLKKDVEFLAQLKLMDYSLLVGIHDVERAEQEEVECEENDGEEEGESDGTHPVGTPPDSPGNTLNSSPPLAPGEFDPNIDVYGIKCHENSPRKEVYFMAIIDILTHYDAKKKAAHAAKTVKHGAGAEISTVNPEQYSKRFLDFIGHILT

This test concerns the target Phosphatidylinositol 5-phosphate 4-kinase type-2 alpha (Homo sapiens) (UniProt P48426). In words: qHTS for Inhibitors of PI5P4K: Confirmation in Primary Assay. Also: nearly all actives have a fitted effect of over 65% in size. The conditions noted are these: PI5P4Kalpha enzyme, ADP-Glo luminescence, 60 min; series mostly up to 76.9 µM. The procedure, abridged:
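Human PI5P4Kα activity was measured as ADP generation using ADP-Glo luminescence. Reactions ran 60 minutes at room temperature with 5 microM ATP in buffered conditions at pH 7.4 containing 5% DMSO.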
A general note: In qHTS, concentration-response curves come from the screen itself.
Take `COC(=O)CSc1nc(C)cc(C)n1`: the Potency entry was “inactive”. On to `CC(=O)c1ccc(NC(=O)c2cnn3ccccc23)cc1`, for which the Potency was 3.55 µM (active). Consider `COC(=O)c1ccc2c(c1)/C(=C/c1cc(Br)c(O)c(Br)c1)C(=O)N2`, for which the Potency is 0.823 µM (active). On to `COc1ccc(-c2cc(C(F)F)n3ncc(C(=O)n4ccnc4C)c3n2)cc1`, for which the Potency entry was “inactive”. With `CCCCC1=CC2=C(c3ccco3)C(=O)C(C)(OC(=O)c3ccc(OC)cc3)C(=O)C2=CN1Cc1ccccc1` (stereo not given), the Potency entry was “inactive”.

Take `C[C@H](NC(=O)c1nc[nH]c1C(=O)N[C@@H](C)C(=O)OC(C)(C)C)C(=O)OC(C)(C)C`: the Potency entry is “inactive”.

As to `N#Cc1ccc(COC(=O)CC(NC(N)=O)c2ccc(Cl)cc2)cc1` (stereo not given), the Potency entry is “inactive”. For `O=C(c1ccc(F)cc1)c1cc2ccc(O)cc2oc1=O` the value was 10 µM (active). With `O=C(NCc1ccco1)c1cc2ccc(O)cc2oc1=O`, the Potency is 14.1 µM (active). With `CCC(C)c1nc2ccsc2c(N2CCOC2=O)c1-c1ccccc1` (stereo not given), the Potency result is “inactive”.

On to `C#CCN1C(=O)S/C(=C\c2ccc(-c3ccc(C(=O)O)cc3C)o2)C1=O`, for which the Potency is 12.6 µM (active). For `CCCn1c(SCC(=O)N2c3ccccc3Sc3ccccc32)nc2c1c(=O)n(C)c(=O)n2C` the value was “inactive”; for `Cc1cccc(C2Nc3ccccc3C(=O)N2c2ccc(F)cc2)n1` (stereo not given), “inactive”. Take `O=c1c2c3c(sc2[nH]c(=S)n1Cc1ccco1)CCC3`: the Potency is 7.08 µM (active).

Consider `CCN(CC)CCCCCC(=O)Nc1ccccc1C(=O)Nc1ccccc1`, for which the Potency result was “inactive”.

Regarding `S=C(NCc1ccco1)NCc1ccco1`, the Potency is 14.1 µM (active).

Turning to `CCO[C@@H]1OC(C(=O)NCc2ccccc2)=C[C@H](C(C)(C)C)[C@H]1CCCO`, the Potency result was “inactive”. `O=C(c1ccc2nc(-c3ccco3)c(-c3ccco3)nc2c1)N1CCN(c2ncccn2)CC1`: the Potency was 12.6 µM (active). Consider `O=C(Nc1ccc2c(c1)OCCO2)c1ccccc1F`, for which the Potency entry is “inactive”. In the case of `NS(=O)(=O)c1ccc(CCNC(=O)c2ccc3nccnc3c2)cc1`, the Potency is 14.1 µM (active).

For the molecule `CCCn1c(N)c(N(CCOC)C(=O)c2cc(-c3ccco3)nc3ccccc23)c(=O)[nH]c1=O`, the Potency entry was “inactive”. For `NC(=O)c1c(NC(=O)c2cc3ccccc3o2)sc2c1CCC2`, the Potency is 31.6 µM (active). As to `COc1ccc(CN2CCC(=O)N([C@H](CO)CC(C)C)CC2)cc1OC`, the Potency entry was “inactive”. Take `CN(C)c1ccc2nc3ccc(=O)cc-3sc2c1`: the Potency was 11.2 µM (active).

On to `O=C(Nc1cccc(Cl)c1)N1CCCC1`, for which the Potency result is “inactive”.

Consider `COc1ccc(NC(=O)c2cc(-c3ccco3)nc3ccccc23)cc1S(=O)(=O)N1CCOCC1`, for which the Potency was 6.31 µM (active). `CCN(CC)C(=O)COC(=O)c1cc(-c2ccco2)nc2ccccc12`: the Potency was 12.6 µM (active). For the molecule `CCCN(C(=O)c1cc(-c2ccco2)nc2ccccc12)c1c(N)n(Cc2ccccc2)c(=O)[nH]c1=O`, the Potency was 15.8 µM (active). For `O=C(CSc1n[nH]c(-c2cccnc2)n1)OC1CCCCC1` the value was “inactive”; for `COc1ccc(S(=O)(=O)Nc2ccc3c(c2)CCC3)cc1`, “inactive”. For `CC(C)(C)NC(=O)C(c1ccc(C#N)cc1)n1c(=O)c(-c2ccco2)nc2ccccc21` (stereo not given), the Potency entry was “inactive”. With `O=C(NCc1ccco1)c1c2c(nc3ccccc13)CCC2`, the Potency is 10 µM (active). As for `Cc1cc(C)c2nc(-c3ccccn3)cc(C(=O)Nc3ccc(S(=O)(=O)Nc4onc(C)c4C)cc3)c2c1`, the Potency was 8.91 µM (active).

`COCc1c(C(=O)N2CCc3ccccc32)oc2ccccc12`: the Potency result was “inactive”. Take `COC(=O)c1c[nH]c(=O)c2ccccc12`: the Potency entry is “inactive”. For `CC(CNC(=O)c1ccc(Br)o1)NC(=O)c1ccc(Br)o1` (stereo not given), the Potency result was “inactive”. With `COc1ccc(Cl)cc1S(=O)(=O)NCCCn1ccnc1` the entry was “inactive”; with `O=C(O)C1Nc2c(Cl)cc(Cl)c(Cl)c2C2C=CCC12` (stereo not given), 8.91 µM (active); with `CN1CCN(C(c2ccccc2)c2ccc(Cl)cc2)CC1` (stereo not given), “inactive”. Consider `O=c1c2ccccc2[nH]c2ccc(O)cc12`, for which the Potency is 20 µM (active).

For `CN(c1cccc(NC(=O)c2ccc(N(C)S(=O)(=O)c3ccccc3)cc2)c1)S(C)(=O)=O`, the Potency entry was “inactive”.

On to `COc1cc(C(=O)Nc2scc(-c3ccc(C)cc3)c2C(=O)O)cc(OC)c1OC`, for which the Potency was 3.55 µM (active). With `Cc1ccc(CNC(=O)CCS(=O)(=O)c2ccc(Cl)cc2)cc1`, the Potency result was “inactive”. Consider `CCC(c1nnnn1Cc1ccco1)N(CCc1ccccc1)Cc1cc2ccc(OC)cc2[nH]c1=O` (stereo not given), for which the Potency result was “inactive”.

As for `CC1CCCCN1C(=O)Cn1cnc2cc([N+](=O)[O-])ccc2c1=O` (stereo not given), the Potency result is “inactive”. With `COc1ccc2nc(SCC(=O)N3CCN(c4ccc(F)cc4)CC3)c(C#N)cc2c1`, the Potency result is “inactive”. For `O=S(=O)(c1ccccc1)c1nc(-c2ccco2)oc1N1CCCCCC1`, the Potency entry is “inactive”.

In the case of `Cc1oc(-c2ccc(Cl)cc2)cc1C(=O)N1CCC1(C)C(=O)O` (stereo not given), the Potency result is “inactive”. For `COc1ccc(OC)c(C2CC(=O)N3CN(c4cccc(Cl)c4)CSC3=C2C#N)c1` (stereo not given), the Potency entry is “inactive”. Consider `Oc1c(C(c2ccccc2)N2CCOCC2)ccc2ccccc12` (stereo not given), for which the Potency was 3.98 µM (active).

Consider `NC(=O)C1CCN(c2cc(Cl)nc(N)n2)CC1`, for which the Potency result was “inactive”. For `CN(CC(=O)Nc1ccc(F)cc1)C(=O)c1cc(-c2ccco2)nc2ccccc12`, the Potency was 14.1 µM (active). As to `CC[C@]12c3[nH]c4cc(-c5ccco5)ccc4c3CCN1C(=O)[C@@H](CC(=O)NCCC1=CCCCC1)C[C@@H]2C(=O)N1CCN(C(=O)c2ccco2)CC1`, the Potency result is “inactive”. Turning to `COc1ccc2ccccc2c1C1CC(=O)N2CN(C3CCCCC3)CSC2=C1C#N` (stereo not given), the Potency is 15.8 µM (active). On to `N#Cc1c(SCC(=O)Nc2nncs2)sc2c(O)cc(=O)[nH]c12`, for which the Potency was 8.91 µM (active). For `O=C(COC(=O)C1CCCCC1)Nc1ccccc1OC(F)F` the value was “inactive”. With `COc1cccc(C2CC(=O)N3CN(c4cccc(Cl)c4C)CSC3=C2C#N)c1OC` (stereo not given) the figure was 39.8 µM (active); with `N#CC1=C2SCN(c3ccccc3)CN2C(=O)CC1c1cccs1` (stereo not given), 15.8 µM (active). For `O=S(=O)(Nc1nc(-c2ccccc2)cs1)c1cc(Cl)ccc1Cl` the value was 28.2 µM (active); for `COc1ccc(N2CCN(C(=O)c3[nH]c(C(F)(F)F)nc3-c3ccccc3)CC2)cc1`, “inactive”. As for `O=C(Cn1cnc2c(OCc3ccccc3)ncnc21)NCc1nc2ccccc2[nH]1`, the Potency entry is “inactive”. `O=C(c1ccco1)N1CCN(C(=O)c2ccc(-c3ccc([N+](=O)[O-])cc3)o2)CC1`: the Potency result is “inactive”. In the case of `COc1cc(=O)[nH]c(=O)n1C(=O)Cc1ccccc1`, the Potency entry was “inactive”. As to `COC(=O)c1ccccc1NC(=O)CN1CCC(n2nnc3cc(C(F)(F)F)ccc32)CC1`, the Potency result is “inactive”. Take `NC(=O)c1ccc(-n2c(CCC(=O)O)ccc2-c2cccs2)cc1`: the Potency is 3.98 µM (active).
